Assay results reported in PubChem BioAssay (NCATS).
Results filed as inconclusive are left out. The source made the active and inactive calls. Unless noted, calls come from the whole dose curve; as a rule, active = well fitted curve in either direction with a large enough effect (not every such curve was filed as active); inconclusive = small, poorly fitted or top-dose-only effect, or another doubt; inactive = flat fitted curve, though single readings scatter.

Experiments:
[1] = AP1 Signaling Pathway (AID 357); details: ME-180 AP-1-bla reporter, EGF-induced, beta-lactamase ratio, 5 h; at 17.2 µM (top of the series) unless noted;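 note: ME-180 reporter cells stimulated with EGF at its EC50 level; % is set by controls: 0 for no effect and ±100 for the full control effect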
In short: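 A ratiometric CCF4 readout (405 nm excitation; 460 and 530 nm emission) quantified AP-1-driven beta-lactamase in ME-180 cells after 5 h with compound and EC50 EGF; AC50 values were derived for activators and inhibitors.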

[2] = NFAT Signaling Pathway (AID 444); details: Jurkat NFAT-bla M1, carbachol, beta-lactamase ratio, 5 h; at 17.2 µM (top of the series) unless noted;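 note: carbachol stimulus at about its EC50 of 1 µM final; % is set by controls: 0 for no effect and ±100 for the full control effect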
In short: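 Jurkat cells carrying an NFAT-driven β-lactamase reporter and co-transfected muscarinic M1 receptor were treated with compound plus carbachol (1 uM final, an EC50 level) for 5 h at 37 °C. CCF4 loading followed for 1 h at RT; 460/530 nm ratio gave %activity.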

[3] = Stat Signaling Pathway (AID 446); details: ME-180 (cervical carcinoma) SIE beta-lactamase reporter, IL-6 stimulated, 5 h; at 17.2 µM (top of the series) unless noted;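 note: ME-180 cervical cancer cells given 40 pM IL-6 alongside compound; SIE-controlled beta-lactamase reporter measured as 460/530 nm FRET emission ratio; % is set by controls: 0 for no effect and ±100 for the full control effect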
In short: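 Compound effects on IL-6-induced STAT reporter activity were measured in ME-180 cells. After overnight culture, cells were co-treated with 40 pM IL-6 for 5 hrs before beta-lactamase substrate loading at room temperature.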

[4] = biological target: Glucocorticoid receptor (Homo sapiens) (UniProt P04150); experiment: GR-GFP Redistribution (AID 450;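 active = compounds whose dose series gives a full or clear partial fitted curve of increased nuclear translocation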; note: potency is the fitted concentration of half-maximal effect)
Sequence of Glucocorticoid receptor (Homo sapiens) (P04150 whole entry, looked up, the tested form may be a part): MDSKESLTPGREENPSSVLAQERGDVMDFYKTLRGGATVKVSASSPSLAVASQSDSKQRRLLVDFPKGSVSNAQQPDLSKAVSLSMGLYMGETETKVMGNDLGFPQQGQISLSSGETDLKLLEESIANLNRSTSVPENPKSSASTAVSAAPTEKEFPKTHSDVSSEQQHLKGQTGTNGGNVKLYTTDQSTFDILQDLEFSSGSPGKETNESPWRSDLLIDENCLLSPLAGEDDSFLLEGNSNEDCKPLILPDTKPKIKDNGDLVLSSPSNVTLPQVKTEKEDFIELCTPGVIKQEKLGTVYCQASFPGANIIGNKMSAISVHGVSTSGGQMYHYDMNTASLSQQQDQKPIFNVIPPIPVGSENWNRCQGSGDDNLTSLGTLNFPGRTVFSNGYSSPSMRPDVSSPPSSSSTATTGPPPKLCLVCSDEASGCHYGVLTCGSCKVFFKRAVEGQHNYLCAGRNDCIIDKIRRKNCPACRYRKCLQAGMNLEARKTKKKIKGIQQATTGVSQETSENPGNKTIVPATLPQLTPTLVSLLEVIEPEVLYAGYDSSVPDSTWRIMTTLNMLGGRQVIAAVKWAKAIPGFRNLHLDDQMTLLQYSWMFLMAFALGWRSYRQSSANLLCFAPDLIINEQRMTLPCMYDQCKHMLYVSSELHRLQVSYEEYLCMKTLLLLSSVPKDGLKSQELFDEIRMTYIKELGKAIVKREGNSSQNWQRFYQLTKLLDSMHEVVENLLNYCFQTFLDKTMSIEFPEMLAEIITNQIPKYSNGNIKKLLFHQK

[5] = biological target: Glucocorticoid receptor (Homo sapiens) (UniProt P04150); experiment: GR-EFC Redistribution (AID 451; calls by dose curve; note: potency is the fitted concentration of half-maximal effect); details: CHO-K1 GR-EFC translocation, beta-gal luminescence, 2 h
In short: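 CHO-K1 cells stably expressing nuclear-localized β-gal enzyme acceptor and GR fused C-terminally to the enzyme donor fragment; ligand-driven nuclear translocation restores β-gal by complementation. Compounds titrated up to 46 uM final, 2 h at 37 °C; luminescence read.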

[6] = biological target: Mitogen-activated protein kinase 10 (Mus musculus) (UniProt Q61831); experiment: JNK3 AlphaScreen Assay (AID 530);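 note: kinase came from lysate of stimulated human HepG2 cells; signal reports phosphorylation of biotinylated GST-cJun 1-79 at Ser73 with 10 µM ATP; % is set by controls: 0 for no effect and ±100 for the full control effect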
In short: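 Phosphorylation of biotinylated GST-cJun(1-79) at Ser73 is measured by AlphaScreen proximity luminescence. Enzyme is JNK3 in HepG2 lysates activated with interleukin-1beta and tumor necrosis factor alpha; ATP is 10 uM final.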

[7] = biological target: 3',5'-cyclic-AMP phosphodiesterase 4B (Homo sapiens) (UniProt Q07343); experiment: qHTS Assay for Inhibitors of PDE-IV (AID 607; active = well fitted activation curve with a large enough effect in the main read-out, with a control signal flat, not every such curve was filed as active; note: % of control where 0% means no effect)
Sequence of 3',5'-cyclic-AMP phosphodiesterase 4B (Homo sapiens) (Q07343 whole entry, looked up): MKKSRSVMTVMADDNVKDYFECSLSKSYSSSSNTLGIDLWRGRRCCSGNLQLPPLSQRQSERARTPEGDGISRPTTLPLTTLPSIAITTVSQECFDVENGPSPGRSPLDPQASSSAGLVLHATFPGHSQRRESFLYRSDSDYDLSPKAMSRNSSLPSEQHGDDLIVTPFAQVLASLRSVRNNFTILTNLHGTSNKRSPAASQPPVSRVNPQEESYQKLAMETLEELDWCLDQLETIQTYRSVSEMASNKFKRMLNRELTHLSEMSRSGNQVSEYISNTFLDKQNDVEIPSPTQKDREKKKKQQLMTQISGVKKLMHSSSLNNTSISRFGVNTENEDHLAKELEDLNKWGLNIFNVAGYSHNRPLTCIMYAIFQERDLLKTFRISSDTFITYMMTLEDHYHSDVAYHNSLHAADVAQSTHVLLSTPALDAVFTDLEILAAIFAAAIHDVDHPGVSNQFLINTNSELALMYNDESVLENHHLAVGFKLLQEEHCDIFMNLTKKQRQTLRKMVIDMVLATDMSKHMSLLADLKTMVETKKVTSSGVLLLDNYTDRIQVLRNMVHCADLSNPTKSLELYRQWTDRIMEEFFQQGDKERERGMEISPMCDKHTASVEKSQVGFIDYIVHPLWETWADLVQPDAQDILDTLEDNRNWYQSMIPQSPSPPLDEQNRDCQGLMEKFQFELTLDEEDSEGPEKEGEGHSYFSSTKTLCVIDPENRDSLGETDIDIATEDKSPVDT
In short: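 ACTOne HEK293 cells carry a modified cAMP-gated CNG channel and express endogenous PDE4; plated 1000 cells/well, compounds up to 22.9 uM final. Membrane-potential dye fluorescence (ex 535/em 590) was read; parental cells received 10 uM forskolin + 100 uM RO 20-1724.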

[8] = biological target: Guanine nucleotide-binding protein G(i) subunit alpha-1 (Homo sapiens) (UniProt P63096); experiment: qHTS Assay for Inhibitors of RGS12 GoLoco Motif Activity (Green Fluorophore) (AID 879; active = well fitted curve in the direction sought with a large enough effect; an effect the other way counts as inactive or inconclusive;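 note: 0% = labeled peptide with Gαi1 and full inhibition = labeled peptide alone without protein; negative values mean loss of peptide binding seen as reduced polarization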)
Sequence of Guanine nucleotide-binding protein G(i) subunit alpha-1 (Homo sapiens) (P63096 whole entry, looked up): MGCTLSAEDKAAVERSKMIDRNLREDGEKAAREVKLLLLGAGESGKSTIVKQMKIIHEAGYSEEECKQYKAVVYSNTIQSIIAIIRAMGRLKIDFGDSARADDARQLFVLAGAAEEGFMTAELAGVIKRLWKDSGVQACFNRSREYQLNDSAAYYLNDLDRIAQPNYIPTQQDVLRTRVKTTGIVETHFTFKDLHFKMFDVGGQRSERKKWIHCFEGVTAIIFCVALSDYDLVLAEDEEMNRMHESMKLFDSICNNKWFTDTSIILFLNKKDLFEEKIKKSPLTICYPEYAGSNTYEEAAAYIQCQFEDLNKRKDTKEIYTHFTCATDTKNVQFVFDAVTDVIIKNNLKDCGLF
In short: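 A drop in FITC polarization marked displacement of the FITC-tagged RGS12 GoLoco peptide (10 nM) from Gαi1 (50 nM). Compounds were incubated 10 min at room temperature in Tris pH 7.5 buffer containing 150 mM NaCl, 0.1 mM GDP and 0.05% NP40; unlabeled peptide titration served as control.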

[9] = qHTS Assay for Identification of Small Molecule Antagonists for NFkB Signaling Pathway (AID 895; active = well fitted inhibition curve with a large enough effect in the signal ratio, with a control signal flat, not every such curve was filed as active; the % refers to the signal ratio; note: potency is the fitted concentration of half-maximal effect)
In short: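 NFkB-bla ME-180 cervical carcinoma cells with beta-lactamase reporter under NFkB response element; compounds added, then TNF alpha at 10 pM final (EC50), 5 h at 37 C. LiveBLAzer substrate 2 h, room temperature; emission 460/530 nm at 405 nm excitation.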

[10] = qHTS Assay for Identification of Small Molecule Agonists for Thrombopoietin (TPO) Signaling Pathway (AID 917; active = well fitted curve in the direction sought with a large enough effect; an effect the other way counts as inactive or inconclusive; note: % is set by controls: 0 for no effect and ±100 for the full control effect)
In short: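 Cell-based luciferase reporter screen. Mouse Ba/F3 line stably expressing human TPO receptor; IL-3 removed overnight before plating. Co-treatment with compound and EC50 TPO (26 pM), 24 hrs at 37 C, then luminescence.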

[11] = biological target: Muscarinic acetylcholine receptor M1 (Rattus norvegicus) (UniProt P08482); experiment: qHTS Assay for Antagonists of Acetylcholine Muscarinic M1 Receptor: Measurement of IP-One Response (AID 944; active = well fitted curve in the direction sought with a large enough effect; an effect the other way counts as inactive or inconclusive; note: nearly all actives have a fitted effect of over 75% in size)
Sequence of Muscarinic acetylcholine receptor M1 (Rattus norvegicus) (P08482 whole entry, looked up): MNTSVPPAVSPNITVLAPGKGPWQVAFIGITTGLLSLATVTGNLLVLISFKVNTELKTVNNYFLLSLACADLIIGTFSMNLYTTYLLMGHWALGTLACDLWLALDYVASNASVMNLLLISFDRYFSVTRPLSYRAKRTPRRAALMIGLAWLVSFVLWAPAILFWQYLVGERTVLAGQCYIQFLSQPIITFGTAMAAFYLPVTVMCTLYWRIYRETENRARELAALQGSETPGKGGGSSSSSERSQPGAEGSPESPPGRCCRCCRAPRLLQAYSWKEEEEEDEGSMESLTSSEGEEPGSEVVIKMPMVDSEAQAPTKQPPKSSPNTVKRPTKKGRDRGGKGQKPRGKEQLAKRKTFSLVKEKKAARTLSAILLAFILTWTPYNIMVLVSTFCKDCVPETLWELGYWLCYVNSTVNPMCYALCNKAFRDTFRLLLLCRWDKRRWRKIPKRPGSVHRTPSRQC
In short: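 Antagonist mode with rat M1 receptor transfected into CHO cells. Compound is added first for 10 min, carbachol at its EC80 follows for 30 min, and lysis reagents then allow TR-FRET detection of accumulated IP1.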

[12] = biological target: Pyruvate kinase (Leishmania mexicana) (UniProt Q27686); experiment: qHTS Validation Assay for Inhibitors of Leishmania Mexicana Pyruvate Kinase (AID 945; active = well fitted curve in the direction sought with a large enough effect; an effect the other way counts as inactive or inconclusive;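 note: 0% = DMSO only neutral control wells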)
Sequence of Pyruvate kinase (Leishmania mexicana) (Q27686 2-499 E452W): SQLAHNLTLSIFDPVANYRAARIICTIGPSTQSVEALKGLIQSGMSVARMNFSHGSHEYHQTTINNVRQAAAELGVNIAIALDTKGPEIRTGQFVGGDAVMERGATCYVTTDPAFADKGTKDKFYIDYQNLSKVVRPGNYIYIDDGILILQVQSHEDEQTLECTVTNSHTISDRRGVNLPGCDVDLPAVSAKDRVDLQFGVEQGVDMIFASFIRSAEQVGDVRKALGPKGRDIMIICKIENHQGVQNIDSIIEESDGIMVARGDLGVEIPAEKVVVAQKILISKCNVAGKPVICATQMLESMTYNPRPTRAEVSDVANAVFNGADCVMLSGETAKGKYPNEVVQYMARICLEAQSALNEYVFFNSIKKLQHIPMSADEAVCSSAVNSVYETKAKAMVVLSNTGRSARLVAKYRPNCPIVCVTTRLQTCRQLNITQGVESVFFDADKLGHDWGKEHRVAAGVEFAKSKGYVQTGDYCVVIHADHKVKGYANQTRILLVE
In short: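 Purified LmPYK (E451W mutant, 0.2 nM) was incubated 1 h at room temperature with 0.5 mM PEP and 0.1 mM ADP in 50 mM imidazole pH 7.2, 50 mM KCl, 7 mM MgCl2; ATP formed was read by PKLight luminescence, normalized to DMSO wells.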

[13] = biological target: Pyruvate kinase PKM (Homo sapiens) (UniProt P14618); experiment: qHTS Assay for Activators of Human Muscle Pyruvate Kinase (AID 954; active = well fitted curve in the direction sought with a large enough effect, not every such curve was filed as active;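 note: 0% = uninhibited enzyme and -100% = no enzyme or full thiadiazolimine inhibition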)
Sequence of Pyruvate kinase PKM (Homo sapiens) (P14618 whole entry, looked up): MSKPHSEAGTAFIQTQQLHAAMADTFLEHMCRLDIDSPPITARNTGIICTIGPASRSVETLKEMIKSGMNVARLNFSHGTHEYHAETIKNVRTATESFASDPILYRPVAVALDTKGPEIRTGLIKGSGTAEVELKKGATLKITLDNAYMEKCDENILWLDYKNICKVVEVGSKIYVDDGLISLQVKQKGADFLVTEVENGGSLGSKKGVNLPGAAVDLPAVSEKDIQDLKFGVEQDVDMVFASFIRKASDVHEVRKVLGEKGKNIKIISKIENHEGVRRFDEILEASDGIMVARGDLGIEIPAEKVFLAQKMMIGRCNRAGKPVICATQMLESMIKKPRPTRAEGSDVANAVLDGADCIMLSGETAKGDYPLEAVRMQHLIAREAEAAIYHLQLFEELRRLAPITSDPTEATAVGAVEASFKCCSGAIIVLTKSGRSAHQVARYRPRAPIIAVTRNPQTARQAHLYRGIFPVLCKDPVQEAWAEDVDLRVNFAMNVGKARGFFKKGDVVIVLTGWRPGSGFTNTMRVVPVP
In short: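 A coupled luminescent readout tracked ATP made from ADP by purified PKM2. Final conditions included 0.1 nM enzyme, PEP and ADP at 0.5 and 0.1 mM, pH 7.2 imidazole buffer with BSA, and a one-hour room-temperature reaction.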

[14] = biological target: Alpha-galactosidase A (Homo sapiens) (UniProt P06280); experiment: Counterscreen for Glucocerebrosidase Inhibitors: qHTS Assay for Human alpha-Galactosidase at pH 4.5 (AID 992; active = well fitted curve in the direction sought with a large enough effect; an effect the other way counts as inactive or inconclusive; note: 0% is about no effect)
Sequence of Alpha-galactosidase A (Homo sapiens) (P06280 whole entry, looked up): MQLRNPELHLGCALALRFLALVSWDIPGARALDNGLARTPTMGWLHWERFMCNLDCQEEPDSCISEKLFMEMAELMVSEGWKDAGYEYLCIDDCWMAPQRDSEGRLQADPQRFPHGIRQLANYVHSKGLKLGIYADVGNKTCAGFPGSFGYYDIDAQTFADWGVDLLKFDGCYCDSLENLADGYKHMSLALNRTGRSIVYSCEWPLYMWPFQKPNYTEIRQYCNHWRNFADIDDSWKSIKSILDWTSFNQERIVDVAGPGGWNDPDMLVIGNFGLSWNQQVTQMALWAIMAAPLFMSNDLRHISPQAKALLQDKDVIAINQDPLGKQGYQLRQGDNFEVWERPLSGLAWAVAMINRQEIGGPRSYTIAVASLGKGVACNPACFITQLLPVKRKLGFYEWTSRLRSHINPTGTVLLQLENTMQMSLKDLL
In short: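 Citrate buffer pH 4.5, Tween-20 0.005%. Enzyme 2 nM, substrate 80 uM, 20 min RT. Stop pH 10. Fluorescence Ex 365/Em 440. AC50 by Hill fit.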

[15] = biological target: alpha-glucosidase (Oryza sativa, rice) (UniProt Q653V4); experiment: Counterscreen for Glucocerebrosidase Inhibitors: qHTS Assay for Rice alpha-Glucosidase at pH 5.0 (AID 997; active = well fitted curve in the direction sought with a large enough effect; an effect the other way counts as inactive or inconclusive;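 note: 0% = full activity with enzyme and -100% = basal without enzyme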)
In short: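 Endpoint fluorogenic assay at pH 5.0: compounds (0.7 nM to 77 uM) titrated against 4 nM rice enzyme and 400 uM 4-MU-alpha-glucoside for 20 min at room temperature; NaOH/glycine stop, read ex 365/em 440 nm, Hill-fitted AC50.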

[16] = biological target: Ubiquitin carboxyl-terminal hydrolase 1 (Homo sapiens) (UniProt O94782); experiment: Inhibitors of USP1/UAF1: Pilot qHTS (AID 504865; active = well fitted curve in the direction sought with a large enough effect; an effect the other way counts as inactive or inconclusive;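 note: rhodamine fluorescence freed from ubiquitin-rhodamine substrate followed over time; top concentration of the series differs between compounds; % is set by controls: 0 for no effect and ±100 for the full control effect; nearly all actives have a fitted effect of over 35% in size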)
Sequence of Ubiquitin carboxyl-terminal hydrolase 1 (Homo sapiens) (O94782 whole entry, looked up): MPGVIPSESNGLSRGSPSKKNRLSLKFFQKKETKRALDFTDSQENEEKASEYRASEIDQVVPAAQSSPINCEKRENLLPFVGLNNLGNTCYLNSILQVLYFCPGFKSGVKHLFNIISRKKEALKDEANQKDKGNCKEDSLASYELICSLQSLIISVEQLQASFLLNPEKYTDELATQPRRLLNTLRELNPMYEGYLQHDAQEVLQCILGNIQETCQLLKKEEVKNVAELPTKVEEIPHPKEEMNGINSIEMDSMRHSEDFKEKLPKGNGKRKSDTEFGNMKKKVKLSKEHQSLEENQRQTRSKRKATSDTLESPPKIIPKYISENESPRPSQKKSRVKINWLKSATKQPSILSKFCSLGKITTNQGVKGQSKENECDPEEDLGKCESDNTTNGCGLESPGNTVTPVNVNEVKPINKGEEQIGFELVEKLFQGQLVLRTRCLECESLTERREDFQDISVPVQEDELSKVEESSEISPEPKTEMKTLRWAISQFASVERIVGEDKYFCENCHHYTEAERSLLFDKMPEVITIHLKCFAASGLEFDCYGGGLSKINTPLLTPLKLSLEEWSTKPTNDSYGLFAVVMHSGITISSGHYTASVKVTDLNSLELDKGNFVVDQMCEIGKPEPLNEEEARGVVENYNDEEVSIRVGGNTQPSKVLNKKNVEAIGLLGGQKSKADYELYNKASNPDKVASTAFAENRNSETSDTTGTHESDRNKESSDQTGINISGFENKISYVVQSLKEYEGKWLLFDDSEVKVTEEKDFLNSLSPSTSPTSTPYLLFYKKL
In short: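 In 50mM HEPES pH 7.8 containing 0.5mM EDTA, 1mM TCEP, 0.1 mg/ml BSA and 0.01% Tween-20, 1nM USP1/UAF1 is exposed to compound for 15 min, then Ub-Rho (150nM final) is added and fluorescence is read over time.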

[17] = biological target: Muscarinic acetylcholine receptor M1 (Rattus norvegicus) (UniProt P08482); experiment: qHTS Assay for Antagonists of Acetylcholine Muscarinic M1 Receptor: Kinetic Measurement of Intracellular Calcium Response (AID 943; active = well fitted curve in the direction sought with a large enough effect; an effect the other way counts as inactive or inconclusive;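 note: Fluo-4 calcium signal as peak divided by basal fluorescence over 4 min; nearly all actives have a fitted effect of over 75% in size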)
In short: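 Antagonism is measured as inhibition of the carbachol-evoked calcium rise in CHO cells transfected with rat M1. Cells are dye-loaded, exposed to compound for 10 min, then stimulated with 100 nM carbachol (EC80).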

N[C@H](Cc1cccc(-c2ccccc2CP(=O)(O)O)c1)C(=O)O
inactive: activity change, negative = inhibition [1] 8.92% [at 38 µM] | activity change, negative = inhibition [2] 12.7% [at 38 µM] | activity, negative = inhibition [3] 1.71% [at 38 µM] | Potency [4] > 46 µM | Potency [5] > 46 µM | Potency [6] | Potency [7] | outcome [8] | Potency [9] | Potency [10] | Potency [11] | Potency [12] | outcome [13] | outcome [14] | outcome [15]

CC(=O)N[C@H](Cc1c[nH]c2ccccc12)C(=O)O
inactive: activity change, negative = inhibition [1] 3.17% [at 7.69 µM] | activity change, negative = inhibition [2] 4.78% [at 7.69 µM] | activity, negative = inhibition [3] 14.4% [at 7.69 µM] | Potency [4] > 46 µM | Potency [5] > 9.22 µM | activity change, negative = inhibition [6] 4.22% [at 11.4 µM] | Potency [7]

CN(C)C(=O)c1ccc(-c2ccc3ncnc(NC4CC4)c3c2)cc1
inactive: activity change, negative = inhibition [1] -22.9% [at 7.69 µM] | activity change, negative = inhibition [2] 12.3% [at 7.69 µM] | activity, negative = inhibition [3] -3.61% [at 7.69 µM] | Potency [4] > 46 µM | Potency [5] > 46 µM | Potency [6] | Potency [7] | Potency [16]

CCCCC[C@H](O)CCCC(=O)O
active: Potency [9] 5.01 µM
inactive: activity change, negative = inhibition [1] -0.599% [at 38 µM] | activity change, negative = inhibition [2] -3.23% [at 38 µM] | activity, negative = inhibition [3] -28.6% [at 38 µM] | Potency [4] > 46 µM | Potency [5] > 46 µM | Potency [6] | Potency [7] | outcome [8] | Potency [10] | Potency [17] | Potency [11] | Potency [12] | outcome [13] | outcome [14] | outcome [15]

C=CCOC(=O)C1=C(C)NC(SCC(=O)Nc2ccc(C)c(Cl)c2)=C(C#N)C1c1ccco1 (stereo not given)
inactive: activity change, negative = inhibition [1] -4.79% | activity change, negative = inhibition [2] 7.32% | activity, negative = inhibition [3] 6.22% | Potency [4] > 20.6 µM

CCCCCC[C@@H]([C@H](C)O)n1cnc2c(N)ncnc21
inactive: activity change, negative = inhibition [1] -20.5% [at 38 µM] | activity change, negative = inhibition [2] -4.53% [at 38 µM] | activity, negative = inhibition [3] 25.6% [at 38 µM] | Potency [4] > 46 µM | Potency [5] > 46 µM | Potency [6] | Potency [7] | outcome [8] | Potency [10] | Potency [17] | Potency [11] | Potency [12] | outcome [13] | outcome [14] | outcome [15]
